The source of these data is PubChem BioAssay (NCI).

Compounds without any hit were thinned out: in the full panel of roughly 79,000, 15% have a hit. A number with no mark means an inactive call. Activity calls are given as the source filed them. No stated cut-off is given here; in the data, active means growth inhibition above about 70%; inactive means the rest.

Assay [1] is described as follows: NCI Yeast Anticancer Drug Screen. Data for the rad50 strain (AID 155).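 Further: 0% = growth of vehicle-only cultures of the same strain.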 Conditions: S. cerevisiae rad50 strain growth inhibition, stronger effect = higher value. An outline of the steps: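 DNA repair mutant yeast, compound exposure, growth read-out; inhibition is taken relative to vehicle.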
Assay [2] is described as follows: NCI Yeast Anticancer Drug Screen. Data for the mec2-1 strain (AID 157). Conditions: S. cerevisiae mec2-1 strain, stronger effect = higher value. In short, it runs like this: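 Cells of the genetically defined mec2-1 yeast strain are incubated with test compound. Inhibition of growth is calculated against vehicle-treated controls.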
Assay [3] is described as follows: NCI Yeast Anticancer Drug Screen. Data for the sgs1 mgt1 strain (AID 161).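 Further: 0% = growth of cultures given vehicle only.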 Conditions: S. cerevisiae sgs1 mgt1 strain, stronger effect = higher value. In short, it runs like this: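 Read-out: growth inhibition vs vehicle controls. Cells: mutant yeast strain deficient in DNA damage repair.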
A short description of assay [4]: NCI Yeast Anticancer Drug Screen. Data for the cln2 rad14 strain (AID 165).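 Further: 0% = growth equal to vehicle treated cultures.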 Conditions: S. cerevisiae cln2 rad14 strain, stronger effect = higher value. In short, it runs like this: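 The screen exposed genetically defined yeast (cln2 rad14) to test compounds and scored growth inhibition relative to vehicle-treated controls.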
A short description of assay [5]: NCI Yeast Anticancer Drug Screen. Data for the bub3 strain (AID 167). Conditions: S. cerevisiae bub3 mutant strain, stronger effect = higher value. An outline of the steps: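 In this screen, a yeast mutant lacking normal mitotic checkpoint function is challenged with compound. Relative growth versus vehicle gives the inhibition value.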
Assay [6] in a line: NCI Yeast Anticancer Drug Screen. Data for the mlh1 rad18 strain (AID 175). Conditions: S. cerevisiae mlh1 rad18 strain growth inhibition, stronger effect = higher value. An outline of the steps:
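Compound-treated yeast growth, normalised to vehicle controls. Strain bears defined DNA repair mutations.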

Where [7] appears, read: at 5.0 µM (retest, dose inferred, filed as 0.5).
Setting [8] is: at 50.0 µM (retest, dose inferred, filed as 5.0).

For `CCOC(=O)c1c(C)[nH]c(C(=O)C(N)C(=O)OCC)c1C` (stereo not given), the growth inhibition in assay [1] (setting [7]) was 8%; in assay [1] (setting [8]) it was -3%; in assay [1] (at 50.0 µM), 98% (active); in assay [2] (setting [7]), 6%; in assay [2] (setting [8]) it was -6%; in assay [2] (at 50.0 µM), 99.5% (active). Besides, the growth inhibition is 7% in assay [3] (setting [7]); -1% in assay [3] (setting [8]); 98.8% (active) in assay [3] (at 50.0 µM); 3% in assay [4] (setting [7]); -1% in assay [4] (setting [8]); 99.5% (active) in assay [4] (at 50.0 µM). For the same compound, the growth inhibition was -3% in assay [5] (setting [7]); -5% in assay [5] (setting [8]); 99.4% (active) in assay [5] (at 50.0 µM); 4% in assay [6] (setting [7]); -6% in assay [6] (setting [8]); 99% (active) in assay [6] (at 50.0 µM).
In the case of `O=C1C(Cl)=C(NCCC2CCCN3CCCCC23)C(=O)c2ccccc21` (stereo not given), the growth inhibition in assay [1] (setting [7]) is 13%; in assay [1] (setting [8]), 48%; in assay [1] (at 50.0 µM) it was 65.3%; in assay [2] (setting [7]), -8%; in assay [2] (setting [8]), 54%; in assay [2] (at 50.0 µM) it was 53.4%. Also, the growth inhibition was 10% in assay [3] (setting [7]); 55% in assay [3] (setting [8]); 79.5% (active) in assay [3] (at 50.0 µM); 2% in assay [4] (setting [7]); 37% in assay [4] (setting [8]); 63.7% in assay [4] (at 50.0 µM). Further, the growth inhibition was 2% in assay [5] (setting [7]); 51% in assay [5] (setting [8]); 26.1% in assay [5] (at 50.0 µM); 6% in assay [6] (setting [7]); 27% in assay [6] (setting [8]); 70.8% (active) in assay [6] (at 50.0 µM).
On to `N#CC(C#N)C(c1ccccc1)c1ccccc1`, for which the growth inhibition in assay [1] (setting [7]) was -4%; in assay [1] (setting [8]) it was 5%; in assay [1] (at 50.0 µM) it was 13.1%; in assay [2] (setting [7]) it was 6%; in assay [2] (setting [8]), 20%; in assay [2] (at 50.0 µM) it was 17.9%. Further, the growth inhibition in assay [3] (setting [7]) is 1%; in assay [3] (setting [8]), -41%; in assay [3] (at 50.0 µM) it was 11%; in assay [4] (setting [7]) it was -3%; in assay [4] (setting [8]), -10%; in assay [4] (at 50.0 µM), -1.1%. Also, the growth inhibition in assay [5] (setting [7]) was 0%; in assay [5] (setting [8]), 0%; in assay [5] (at 50.0 µM), 1.75%; in assay [6] (setting [7]) it was -1%; in assay [6] (setting [8]), 2%; in assay [6] (at 50.0 µM), 10.5%.
As to `CCOC(=O)/C(=C\n1c(=O)sc2ccccc21)C(=O)c1ccccc1`, the growth inhibition in assay [1] (setting [7]) was 18%; in assay [1] (setting [8]), 24%; in assay [1] (at 50.0 µM), 24.6%; in assay [2] (setting [7]) it was 19%; in assay [2] (setting [8]), 55%; in assay [2] (at 50.0 µM) it was 50.5%. Moreover, the growth inhibition was 27% in assay [3] (setting [7]); 64% in assay [3] (setting [8]); 74.8% (active) in assay [3] (at 50.0 µM); 22% in assay [4] (setting [7]); 26% in assay [4] (setting [8]); 19.5% in assay [4] (at 50.0 µM). Moreover, the growth inhibition in assay [5] (setting [7]) was 21%; in assay [5] (setting [8]), 57%; in assay [5] (at 50.0 µM), 7.95%; in assay [6] (setting [7]), 20%; in assay [6] (setting [8]) it was 41%; in assay [6] (at 50.0 µM), 36.2%.
`CN(C)CC1(C)CC/C(=C\c2ccc(Cl)cc2)C1=O` (stereo not given): the growth inhibition in assay [1] (setting [7]) was 3%; in assay [1] (setting [8]), 28%; in assay [1] (at 50.0 µM) it was 62%; in assay [2] (setting [7]), -14%; in assay [2] (setting [8]), 16%; in assay [2] (at 50.0 µM), 38.2%. Also, the growth inhibition in assay [3] (setting [7]) was 7%; in assay [3] (setting [8]), 39%; in assay [3] (at 50.0 µM), 67.7%; in assay [4] (setting [7]), 10%; in assay [4] (setting [8]), 36%; in assay [4] (at 50.0 µM), 52.5%. For the same compound, the growth inhibition was 15% in assay [5] (setting [7]); 65% in assay [5] (setting [8]); 35.4% in assay [5] (at 50.0 µM); 9% in assay [6] (setting [7]); 57% in assay [6] (setting [8]); 71.1% (active) in assay [6] (at 50.0 µM).
For the compound `CC(CC=NCCN=CCC(C)CC(C)(C)C)CC(C)(C)C` (stereo not given), the growth inhibition in assay [1] (setting [7]) was 16%; in assay [1] (setting [8]) it was -2%; in assay [1] (at 50.0 µM), 97.9% (active); in assay [2] (setting [7]), -3%; in assay [2] (setting [8]), 3%; in assay [2] (at 50.0 µM) it was 68.3%. In addition, the growth inhibition in assay [3] (setting [7]) was 5%; in assay [3] (setting [8]), 45%; in assay [3] (at 50.0 µM), 91.3% (active); in assay [4] (setting [7]), 0%; in assay [4] (setting [8]), 10%; in assay [4] (at 50.0 µM), 30.1%. Besides, the growth inhibition in assay [5] (setting [7]) is -6%; in assay [5] (setting [8]), 3%; in assay [5] (at 50.0 µM), 96.3% (active); in assay [6] (setting [7]), 1%; in assay [6] (setting [8]) it was 20%; in assay [6] (at 50.0 µM), 98.4% (active).
For `CC(/C=N/NS(=O)(=O)c1ccc(C)cc1)=C(c1ccccc1)c1ccccc1`, the growth inhibition in assay [1] (setting [7]) was 18%; in assay [1] (setting [8]), 87% (active); in assay [1] (at 50.0 µM), 81.2% (active); in assay [2] (setting [7]), 35%; in assay [2] (setting [8]), 96% (active); in assay [2] (at 50.0 µM), 55.5%. The growth inhibition is -79% in assay [3] (setting [7]); 96% (active) in assay [3] (setting [8]); 82.5% (active) in assay [3] (at 50.0 µM); -10% in assay [4] (setting [7]); 89% (active) in assay [4] (setting [8]); 72.8% (active) in assay [4] (at 50.0 µM). Further, the growth inhibition is 43% in assay [5] (setting [7]); 93% (active) in assay [5] (setting [8]); 70.4% (active) in assay [5] (at 50.0 µM); 62% in assay [6] (setting [7]); 94% (active) in assay [6] (setting [8]); 85% (active) in assay [6] (at 50.0 µM).
Turning to `CCN(C(=O)c1ccccc1C)C(c1ccccc1)P(=O)(c1ccccc1)c1ccccc1` (stereo not given), the growth inhibition in assay [1] (setting [7]) was 61%; in assay [1] (setting [8]), 99% (active); in assay [1] (at 50.0 µM) it was 78.6% (active); in assay [2] (setting [7]), 67%; in assay [2] (setting [8]), 98% (active); in assay [2] (at 50.0 µM), 86.3% (active). In addition, the growth inhibition was 28% in assay [3] (setting [7]); 98% (active) in assay [3] (setting [8]); 87.7% (active) in assay [3] (at 50.0 µM); 54% in assay [4] (setting [7]); 98% (active) in assay [4] (setting [8]); 53.8% in assay [4] (at 50.0 µM). The growth inhibition in assay [5] (setting [7]) is 61%; in assay [5] (setting [8]), 96% (active); in assay [5] (at 50.0 µM), 87.2% (active); in assay [6] (setting [7]), 61%; in assay [6] (setting [8]), 99% (active); in assay [6] (at 50.0 µM), 84.7% (active).
Turning to `S=C(NC/C(Br)=C/Br)Nc1cccc2ccccc12`, the growth inhibition is -30% in assay [1] (setting [7]); 99% (active) in assay [1] (setting [8]); 86% (active) in assay [1] (at 50.0 µM); -18% in assay [2] (setting [7]); 99% (active) in assay [2] (setting [8]); 89.8% (active) in assay [2] (at 50.0 µM). The growth inhibition is -21% in assay [3] (setting [7]); 99% (active) in assay [3] (setting [8]); 85.6% (active) in assay [3] (at 50.0 µM); -5% in assay [4] (setting [7]); 99% (active) in assay [4] (setting [8]); 88.8% (active) in assay [4] (at 50.0 µM). For the same compound, the growth inhibition was -25% in assay [5] (setting [7]); 99% (active) in assay [5] (setting [8]); 90.7% (active) in assay [5] (at 50.0 µM); -13% in assay [6] (setting [7]); 99% (active) in assay [6] (setting [8]); 81.3% (active) in assay [6] (at 50.0 µM).
Regarding `O=C(O)CN(CC(=O)O)C1CCCCC1N1CC(=O)OC(=O)C1` (stereo not given), the growth inhibition in assay [1] (setting [7]) is 35%; in assay [1] (setting [8]), 35%; in assay [1] (at 50.0 µM), 74.3% (active); in assay [2] (setting [7]) it was 17%; in assay [2] (setting [8]), 17%; in assay [2] (at 50.0 µM) it was 81.1% (active). Also, the growth inhibition in assay [3] (setting [7]) is 26%; in assay [3] (setting [8]) it was 26%; in assay [3] (at 50.0 µM) it was 75% (active); in assay [4] (setting [7]), 3%; in assay [4] (setting [8]), 3%; in assay [4] (at 50.0 µM) it was 64.3%. Moreover, the growth inhibition in assay [5] (setting [7]) was -7%; in assay [5] (setting [8]), -7%; in assay [5] (at 50.0 µM), 80.3% (active); in assay [6] (setting [7]) it was 25%; in assay [6] (setting [8]), 25%; in assay [6] (at 50.0 µM) it was 76% (active).
